Screening data deposited in PubChem by Paczesny and Yang Labs, IUPUI and University of Michigan.
ST2 IL33 inh: inhibitors of human ST2 (IL1RL1) binding to IL-33, primary screen, biochemical, AlphaLISA | Interleukin-1 receptor-like 1 (Homo sapiens), Q01638 | AlphaLISA ST2-Fc/biotin-IL-33 interaction, 1 h | inhibition, % for hits at 17 µM | hit rate 2.3% among 78,000 | AID 1259354, 2018; in the data active = inhibition above about 30%
Target sequence (Q01638 whole entry, looked up): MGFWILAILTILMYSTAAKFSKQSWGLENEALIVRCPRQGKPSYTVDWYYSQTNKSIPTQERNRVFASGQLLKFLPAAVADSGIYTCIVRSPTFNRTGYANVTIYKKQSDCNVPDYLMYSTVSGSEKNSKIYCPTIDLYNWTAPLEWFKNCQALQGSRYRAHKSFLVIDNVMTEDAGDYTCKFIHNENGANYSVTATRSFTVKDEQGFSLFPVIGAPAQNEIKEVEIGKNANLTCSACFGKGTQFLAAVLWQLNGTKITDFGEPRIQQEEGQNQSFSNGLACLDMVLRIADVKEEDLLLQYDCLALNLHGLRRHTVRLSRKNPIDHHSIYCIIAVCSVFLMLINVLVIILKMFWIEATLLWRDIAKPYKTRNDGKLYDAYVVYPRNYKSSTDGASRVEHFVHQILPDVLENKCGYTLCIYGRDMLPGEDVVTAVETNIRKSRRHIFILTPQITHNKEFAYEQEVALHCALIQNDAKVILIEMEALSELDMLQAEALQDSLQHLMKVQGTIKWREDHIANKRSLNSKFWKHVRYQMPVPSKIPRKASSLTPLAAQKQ
Active calls of the source: *; i = inactive. This is one part of a sample in which hits are shown more often than they occur.

SMILES	ST2 IL33 inh
O=C1C(NC2CCCCC2)=C(N2CCOCC2)C(=O)c2ccccc21	73.0%*
COc1cc(C(Nc2cc(C)ccn2)c2ccc3cccnc3c2O)ccc1O (stereo unspecified)	i
C=C(C)CC(Nc1ccc(OC)cc1)c1ccco1 (stereo unspecified)	37.0%*
COc1ccc(NC2=C(C)C(=O)CC2)cc1	i
CCOC=NC1=C(C#N)C(c2ccc(Cl)cc2)C2=C(CC(C)(C)CC2=O)O1 (stereo unspecified)	79.0%*
CCOC(=O)CSc1nc2c(sc3ccccc32)c(=O)n1CCc1c[nH]c2ccccc12	i
COc1ccc(-n2c(SCC(N)=O)nc3c([nH]c4ccccc43)c2=O)cc1	i
O=C(O)c1cc(N2C(=O)C3C4C=CC(CC4)C3C2=O)ccc1Cl (stereo unspecified)	i
COc1ccc(COC(=O)C2=C(C)Nc3nc4ccccc4n3C2c2ccco2)cc1 (stereo unspecified)	i
CCCCNC(=O)CCCn1c(=O)[nH]c2cc(OC)c(OC)cc2c1=O	i
Cc1cc(-c2cc(N)nc3[nH]ccc23)cnc1N	i
Cc1noc(C)c1S(=O)(=O)N1CCC(C(=O)NC2CCCC2)CC1	i
Cc1nc2ccccc2nc1SCC(=O)N1CCCCCC1	i
CCOc1ccc(-c2nc3s/c(=C\c4ccco4)c(=O)n3n2)cc1	i
O=C(O)c1ccc2c(c1)C(=O)N(c1cccc(Cl)c1)C2=O	i
COc1cc(C2N(Cc3ccccc3)CCN2Cc2ccccc2)ccc1O	i
C=CCOc1ccc(C(O)=C2C(=O)C(=O)N(CCN(C)C)C2c2ccc([N+](=O)[O-])cc2)cc1 (stereo unspecified)	i
CN(CCc1ccccn1)[C@H]1[C@@H]2OC[C@@H](O2)[C@@H](NCc2ccc(F)cc2)[C@@H]1O	32.0%*
COc1cc(C(=O)Nc2c3c(nn2C(C)(C)C)CSC3)cc(OC)c1OC	i
O=C1Nc2ccc(Br)cc2/C1=C/c1ccsc1	39.0%*
O=C(O)c1cccc(NC(=O)c2cccc(N3C(=O)C4C5C=CC(C5)C4C3=O)c2)c1 (stereo unspecified)	i
CC(NC(=O)c1ccc(Cl)cc1)c1ccccc1 (stereo unspecified)	i
O=C(NC1CCCc2ccccc21)C1(S(=O)(=O)c2ccc(Cl)cc2)CC1 (stereo unspecified)	i
COc1ccc(N(C(=O)c2ccccc2Br)C2C=CS(=O)(=O)C2)c(OC)c1 (stereo unspecified)	i
Cc1ccc(N2CCN(C(=O)c3cccc([N+](=O)[O-])c3C)CC2)cc1Cl	i
SMILES	ST2 IL33 inh
CN(C)c1ncccc1CNc1ccc2cc(Cl)ccc2n1	i
COC1=CC(=C2C=CC(=[N+](C)C)C=C2)Oc2ccccc21	i
CCNC(=O)N1CC[C@H]2CC(=O)N(CCN3CCNC3=O)CC[C@H]2C1	i
CCn1c(C2CCN(C(=O)Cn3cnc4ccccc43)CC2)nn(C)c1=O	i
Cc1ccc(C2=NNC3(S2)C(=O)Nc2ccc(C)cc23)cc1 (stereo unspecified)	44.0%*
O=[N+]([O-])c1ccc(N2CCN(c3nc(N4CCN(CCO)CC4)nc4ccccc34)CC2)cc1	31.0%*
CN1CCCN(Cc2ccc3c(c2)OCO3)CC1	i
CCOC(=O)N1CCN(Cc2ccc(Cl)cc2Cl)CC1	i
O=[N+]([O-])c1ccccc1S(=O)(=O)Nc1ccc(Cl)c(Cl)c1	i
Oc1ccccc1C1=Nc2ccccc2N=C(c2ccccc2)C1	i
COc1ccc(Nc2ccc(OC)cc2)cc1	70.0%*
Cc1ccsc1[C@@H]1CCN(C(=O)Cn2nnc3ccccc3c2=O)C[C@H]1O	i
CCn1c(/C=C/c2cccnc2)nc2ccccc2c1=O	96.0%*
Cc1cc(Br)c2c(c1)=C(c1sc(Nc3ccccc3Cl)nc1O)C(=O)N=2	i
CCOc1ccc(C2Nc3ccccc3NC3=C2C(=O)CCC3)cc1 (stereo unspecified)	i
COc1cc(OC)c(OC)cc1CN1CCN(c2ccc(F)cc2)CC1	i
COc1ccc(Cc2nnc(Nc3ccc4c(c3)OCO4)[nH]c2=O)cc1	i
O=C1N=c2ccccc2=C1c1sc(Nc2ccc(Br)cc2)nc1O	40.0%*
COc1cc2nc(-c3ccc(N4C(=O)CCC4=O)cc3)oc(=O)c2cc1OC	i
COC(=O)[C@@H]1C[C@@H](NC(=O)c2cc(Cl)cc(OC)c2)CN1C	i
COc1cccc(C(C)N(C)C(=O)c2coc(COc3cccc(F)c3F)n2)c1 (stereo unspecified)	i
CCCCOC(=O)C1=C(C)Nc2nnnn2C1c1ccc(Cl)cc1 (stereo unspecified)	i
